In paper PMC11006913:
Positions count from the first letter of the chain named.

Tests used:
Assay in all cases: PBM; 200 nM protein, PBS
Conditions in all cases: dsDNA, one strand shown
NKX2-5 [1] = target: NKX2-5 (Homo sapiens, UniProt P52952 125-210, R139K)
NKX2-5 [2] = target: NKX2-5 (Homo sapiens, UniProt P52952 125-210)
HOXD13 [3] = target: HOXD13 (Homo sapiens, UniProt P35453 263-343, T313R)
HOXD13 [4] = target: HOXD13 (Homo sapiens, UniProt P35453 263-343)
HOXD13 [5] = target: HOXD13 (Homo sapiens, UniProt P35453 263-343, T313A)
NKX3-2 [6] = target: NKX3-2 (Homo sapiens, UniProt P78367 192-278, P234S)
NKX3-2 [7] = target: NKX3-2 (Homo sapiens, UniProt P78367 192-278)
CRX = CRX (Homo sapiens, UniProt O43186 26-111, R41L)
NKX2-6 = target: T1, NKX2-6 (Homo sapiens, UniProt A6NCS4 118-204, R150C)
T1 sequence: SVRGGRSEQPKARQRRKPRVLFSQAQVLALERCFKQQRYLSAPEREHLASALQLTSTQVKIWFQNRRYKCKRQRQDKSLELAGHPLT

SIX6 [8] = target: T2, SIX6 (Homo sapiens, UniProt O95475 114-200, L167I)
T2 sequence: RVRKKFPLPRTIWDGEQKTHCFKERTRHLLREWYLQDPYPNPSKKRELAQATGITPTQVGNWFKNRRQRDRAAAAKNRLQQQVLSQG

SIX6 [9] = target: T3, SIX6 (Homo sapiens, UniProt O95475 114-200, L143V)
T3 sequence: T2 sequence with L30V, I54L

SIX6 [10] = target: T4, SIX6 (Homo sapiens, UniProt O95475 114-200, H141N)
T4 sequence: T2 sequence with H28N, I54L

SIX6 [11] = target: T5, SIX6 (Homo sapiens, UniProt O95475 114-200, L167M)
T5 sequence: T2 sequence with I54M

SIX6 [12] = target: T6, SIX6 (Homo sapiens, UniProt O95475 114-200, L143M)
T6 sequence: T2 sequence with L30M, I54L

SIX6 [13] = target: T7, SIX6 (Homo sapiens, UniProt O95475 114-200, L143I)
T7 sequence: T2 sequence with L30I, I54L

SIX6 [14] = target: T8, SIX6 (Homo sapiens, UniProt O95475 114-200, T165G)
T8 sequence: T2 sequence with T52G, I54L

SIX6 [15] = target: T9, SIX6 (Homo sapiens, UniProt O95475 114-200, T139Q)
T9 sequence: T2 sequence with T26Q, I54L

SIX6 [16] = target: T10, SIX6 (Homo sapiens, UniProt O95475 114-200, T165A)
T10 sequence: T2 sequence with T52A, I54L

SIX6 [17] = target: T11, SIX6 (Homo sapiens, UniProt O95475 114-200, L167V)
T11 sequence: T2 sequence with I54V

SIX6 [18] = target: T12, SIX6 (Homo sapiens, UniProt O95475 114-200)
T12 sequence: T2 sequence with I54L

HOXD13 (Homo sapiens, UniProt P35453 263-343, T313R), sequence (P35453 263-343 T313R): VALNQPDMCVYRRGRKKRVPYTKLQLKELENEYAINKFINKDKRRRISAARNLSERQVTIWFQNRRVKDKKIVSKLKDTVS
CRX, sequence (O43186 26-111 R41L): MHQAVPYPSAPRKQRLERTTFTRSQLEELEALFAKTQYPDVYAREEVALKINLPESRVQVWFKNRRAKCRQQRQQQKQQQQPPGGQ
HOXD13 (Homo sapiens, UniProt P35453 263-343, T313A), sequence (P35453 263-343 T313A): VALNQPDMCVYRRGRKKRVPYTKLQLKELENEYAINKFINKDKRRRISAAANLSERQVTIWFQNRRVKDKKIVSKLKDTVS
NKX3-2 (Homo sapiens, UniProt P78367 192-278), sequence (P78367 192-278): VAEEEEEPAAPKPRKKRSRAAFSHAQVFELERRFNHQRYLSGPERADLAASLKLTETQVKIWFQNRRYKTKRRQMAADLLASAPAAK
HOXD13 (Homo sapiens, UniProt P35453 263-343), sequence (P35453 263-343): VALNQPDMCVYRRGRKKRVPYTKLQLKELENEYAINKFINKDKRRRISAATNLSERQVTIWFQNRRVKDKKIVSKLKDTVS
NKX3-2 (Homo sapiens, UniProt P78367 192-278, P234S), sequence (P78367 192-278 P234S): as the sequence (P78367 192-278) above, with P43S counted along it
NKX2-5 (Homo sapiens, UniProt P52952 125-210, R139K), sequence (P52952 125-210 R139K): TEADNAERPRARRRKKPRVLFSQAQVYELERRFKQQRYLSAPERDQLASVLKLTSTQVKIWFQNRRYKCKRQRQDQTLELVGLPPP
NKX2-5 (Homo sapiens, UniProt P52952 125-210), sequence (P52952 125-210): as the sequence (P52952 125-210 R139K) above, with K15R counted along it

With CACTACAC the binding signal (NKX2-5 [1]) was 10.6 upbm affinity estimate (log intensity, higher = more binding, comparable within an allelic series) and the binding signal (NKX2-5 [2]) was 10.7 upbm affinity estimate (log intensity, higher = more binding, comparable within an allelic series).
ATTAATTG was tested, and the binding signal (HOXD13 [3]) was 10.7 upbm affinity estimate (log intensity, higher = more binding, comparable within an allelic series).
In the case of CAATTAAA, the binding signal (HOXD13 [3]) is reported as 10.7 upbm affinity estimate (log intensity, higher = more binding, comparable within an allelic series), the binding signal (HOXD13 [4]) is reported as 11.7 upbm affinity estimate (log intensity, higher = more binding, comparable within an allelic series) and the binding signal (HOXD13 [5]) is reported as 11.7 upbm affinity estimate (log intensity, higher = more binding, comparable within an allelic series).
ATTAATAG was tested, and the binding signal (HOXD13 [3]) was 10.9 upbm affinity estimate (log intensity, higher = more binding, comparable within an allelic series), the binding signal (HOXD13 [4]) was 11.8 upbm affinity estimate (log intensity, higher = more binding, comparable within an allelic series) and the binding signal (HOXD13 [5]) was 11.8 upbm affinity estimate (log intensity, higher = more binding, comparable within an allelic series).
In the case of CTAATTGA, the binding signal (NKX3-2 [6]) is reported as 11.5 upbm affinity estimate (log intensity, higher = more binding, comparable within an allelic series) and the binding signal (NKX3-2 [7]) is reported as 11.6 upbm affinity estimate (log intensity, higher = more binding, comparable within an allelic series).
AATTAATC was tested, and the binding signal (CRX) was 12.5 upbm affinity estimate (log intensity, higher = more binding, comparable within an allelic series).
With GGCAGGCC the binding signal (NKX2-6) was 9.24 upbm affinity estimate (log intensity, higher = more binding, comparable within an allelic series), the binding signal (HOXD13 [3]) was 9.41 upbm affinity estimate (log intensity, higher = more binding, comparable within an allelic series) and the binding signal (HOXD13 [4]) was 9.41 upbm affinity estimate (log intensity, higher = more binding, comparable within an allelic series). The binding signal (HOXD13 [5]) was 9.35 upbm affinity estimate (log intensity, higher = more binding, comparable within an allelic series).
CCAATTAA was tested, and the binding signal (HOXD13 [3]) was 10.8 upbm affinity estimate (log intensity, higher = more binding, comparable within an allelic series), the binding signal (HOXD13 [4]) was 11.9 upbm affinity estimate (log intensity, higher = more binding, comparable within an allelic series) and the binding signal (HOXD13 [5]) was 11.8 upbm affinity estimate (log intensity, higher = more binding, comparable within an allelic series). The binding signal (NKX3-2 [6]) was 11.7 upbm affinity estimate (log intensity, higher = more binding, comparable within an allelic series) and the binding signal (NKX3-2 [7]) was 11.8 upbm affinity estimate (log intensity, higher = more binding, comparable within an allelic series).
CCAGGTCC was tested, and the binding signal (SIX6 [8]) was 9.09 upbm affinity estimate (log intensity, higher = more binding, comparable within an allelic series), the binding signal (SIX6 [9]) was 8.75 upbm affinity estimate (log intensity, higher = more binding, comparable within an allelic series) and the binding signal (SIX6 [10]) was 8.99 upbm affinity estimate (log intensity, higher = more binding, comparable within an allelic series). For the same sequence, the binding signal (SIX6 [11]) was 8.79 upbm affinity estimate (log intensity, higher = more binding, comparable within an allelic series), the binding signal (SIX6 [12]) was 9.02 upbm affinity estimate (log intensity, higher = more binding, comparable within an allelic series) and the binding signal (SIX6 [13]) was 8.99 upbm affinity estimate (log intensity, higher = more binding, comparable within an allelic series). For the same sequence, the binding signal (SIX6 [14]) was 9.06 upbm affinity estimate (log intensity, higher = more binding, comparable within an allelic series), the binding signal (SIX6 [15]) was 9.28 upbm affinity estimate (log intensity, higher = more binding, comparable within an allelic series) and the binding signal (HOXD13 [3]) was 9.45 upbm affinity estimate (log intensity, higher = more binding, comparable within an allelic series). The binding signal (SIX6 [16]) was 9.07 upbm affinity estimate (log intensity, higher = more binding, comparable within an allelic series), the binding signal (HOXD13 [4]) was 9.43 upbm affinity estimate (log intensity, higher = more binding, comparable within an allelic series) and the binding signal (SIX6 [17]) was 9 upbm affinity estimate (log intensity, higher = more binding, comparable within an allelic series). For the same sequence, the binding signal (SIX6 [18]) was 9.04 upbm affinity estimate (log intensity, higher = more binding, comparable within an allelic series) and the binding signal (HOXD13 [5]) was 9.65 upbm affinity estimate (log intensity, higher = more binding, comparable within an allelic series).
ACTAATTG was tested, and the binding signal (NKX3-2 [6]) was 11.8 upbm affinity estimate (log intensity, higher = more binding, comparable within an allelic series) and the binding signal (NKX3-2 [7]) was 11.8 upbm affinity estimate (log intensity, higher = more binding, comparable within an allelic series).
For CTAATTAC, the binding signal (NKX3-2 [6]) was 11.6 upbm affinity estimate (log intensity, higher = more binding, comparable within an allelic series) and the binding signal (NKX3-2 [7]) was 11.7 upbm affinity estimate (log intensity, higher = more binding, comparable within an allelic series).
For CAATTAAC, the binding signal (HOXD13 [5]) was 11.6 upbm affinity estimate (log intensity, higher = more binding, comparable within an allelic series).
GGCAATTA was tested, and the binding signal (NKX3-2 [6]) was 11.8 upbm affinity estimate (log intensity, higher = more binding, comparable within an allelic series) and the binding signal (NKX3-2 [7]) was 11.9 upbm affinity estimate (log intensity, higher = more binding, comparable within an allelic series).
For CTTGCGGC, the binding signal (NKX3-2 [6]) was 10.7 upbm affinity estimate (log intensity, higher = more binding, comparable within an allelic series) and the binding signal (NKX3-2 [7]) was 10.6 upbm affinity estimate (log intensity, higher = more binding, comparable within an allelic series).
GACAATTA was tested, and the binding signal (NKX2-6) was 11 upbm affinity estimate (log intensity, higher = more binding, comparable within an allelic series).
With ATTAATGC the binding signal (CRX) was 11 upbm affinity estimate (log intensity, higher = more binding, comparable within an allelic series).
CCCAGGCG was tested, and the binding signal (NKX3-2 [6]) was 10.6 upbm affinity estimate (log intensity, higher = more binding, comparable within an allelic series) and the binding signal (NKX3-2 [7]) was 10.6 upbm affinity estimate (log intensity, higher = more binding, comparable within an allelic series).
For GAGGGGGC, the binding signal (CRX) was 8.14 upbm affinity estimate (log intensity, higher = more binding, comparable within an allelic series).
GGAGCGCA was tested, and the binding signal (SIX6 [8]) was 8.88 upbm affinity estimate (log intensity, higher = more binding, comparable within an allelic series), the binding signal (SIX6 [9]) was 8.9 upbm affinity estimate (log intensity, higher = more binding, comparable within an allelic series) and the binding signal (SIX6 [10]) was 8.88 upbm affinity estimate (log intensity, higher = more binding, comparable within an allelic series). The binding signal (SIX6 [11]) was 8.87 upbm affinity estimate (log intensity, higher = more binding, comparable within an allelic series), the binding signal (SIX6 [12]) was 8.97 upbm affinity estimate (log intensity, higher = more binding, comparable within an allelic series) and the binding signal (SIX6 [13]) was 8.85 upbm affinity estimate (log intensity, higher = more binding, comparable within an allelic series). For the same sequence, the binding signal (SIX6 [14]) was 8.87 upbm affinity estimate (log intensity, higher = more binding, comparable within an allelic series), the binding signal (SIX6 [15]) was 8.78 upbm affinity estimate (log intensity, higher = more binding, comparable within an allelic series) and the binding signal (SIX6 [16]) was 8.96 upbm affinity estimate (log intensity, higher = more binding, comparable within an allelic series). For the same sequence, the binding signal (SIX6 [17]) was 8.93 upbm affinity estimate (log intensity, higher = more binding, comparable within an allelic series) and the binding signal (SIX6 [18]) was 8.87 upbm affinity estimate (log intensity, higher = more binding, comparable within an allelic series).
